S aureus QS inh: S. aureus quorum sensing inhibitors, primary screen, RNAIII-GFP reporter, flow cytometry. S. aureus RN6390 RNAIII-GFP reporter, AIP-induced, flow cytometry 3 h. 0.3% of 24,000 active. AID 527, 2006. inhibition, % at 2 µM;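 active = share of bacteria positive for the green fluorescent reporter and its mean brightness both inhibited by 50% or more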;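 note: 0% = AIP-stimulated control and 100% = unstimulated bacteria without AIP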
Proteasome disasm: inhibitors of ATP-driven 26S proteasome dissociation, primary screen, biochemical, bead-based flow cytometry, GFP-tagged proteasome; anti-FLAG beads, GFP-proteasome disassembly; inhibition of disassembly, % (no concentration beside the values); 0.2% of 24,000 active;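 active = inhibition of disassembly above about 33%, limit read from the data; inconclusive = likely self-fluorescent, control bead median signal at least 40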;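 note: plate controls were ATP control with full disassembly for no effect and ATP-gamma-S intact proteasomes for full effect; higher percent means more bead fluorescence retained so stronger block of disassembly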
The depositor's hits bear a star. Most compounds without a hit are left out; they make up all but 0.45% or so of the library.

CCOC(=O)c1c(COc2ccccc2)oc2ccc(O)cc12 was read as S aureus QS inh 5.
Screening O=C1CC(c2ccc(S(=O)(=O)N3CCN(c4ccccc4)CC3)cc2)CN1 (stereo not given) returned S aureus QS inh 0 and Proteasome disasm -1.
Screening CCc1ccc2[nH]c(=O)c(CN(CCCN3CCOCC3)C(=O)Nc3ccc(Cl)cc3)cc2c1 returned S aureus QS inh 94*.
CCOc1ccc(NC(=O)C2CCCN(S(=O)(=O)c3c(C)n[nH]c3C)C2)cc1 (stereo not given) was read as S aureus QS inh -3 and Proteasome disasm -1.
O=C1C2CC=CCC2C(=O)N1c1ccc(Cc2ccncc2)cc1 (stereo not given) was read as S aureus QS inh -1 and Proteasome disasm 0.
COc1ccccc1OCC(=O)Nc1oc(-c2ccccc2)c(-c2ccccc2)c1C#N was read as S aureus QS inh 1.
`O/N=C/c1ccc(OCC(O)COc2ccc(/C=N/O)cc2)cc1` gave S aureus QS inh 0 and Proteasome disasm 0.
`O=C(NCc1cccnc1)C(=O)NCC(c1ccco1)N1CCN(c2ccc(F)cc2)CC1` (stereo not given) gave S aureus QS inh 0.
For Cc1ccc(CNC(=O)CCS(=O)(=O)c2cc(Br)cc3c2N(C(=O)C2CC2)CC3)o1 the results were S aureus QS inh 5 and Proteasome disasm 0.
Cc1ccc(-c2nc(CS(=O)CC(=O)NCCN3CCCC3)c(C)o2)cc1 (stereo not given) was read as S aureus QS inh -10 and Proteasome disasm 0.
Screening COc1ccc(OC)c(C2N(c3ccc(Cl)cc3)C(=O)C3CCCN32)c1 (stereo not given) returned S aureus QS inh 5 and Proteasome disasm 85*.
For Cc1ccc(-n2nc3c(c2NC(=O)c2ccc(S(=O)(=O)N4CCOCC4)cc2)CSC3)c(C)c1 the results were S aureus QS inh -3 and Proteasome disasm 0.
`CC1CCC(NC(=O)CN2C(=O)C3CCCN3c3ncc(Cl)cc32)CC1` (stereo not given) gave S aureus QS inh 2 and Proteasome disasm 17.
For Cc1cccc2c(=O)oc(-c3ccc4c(c3)C(=O)N(CC3CCCO3)C4=O)nc12 (stereo not given) the results were S aureus QS inh -2 and Proteasome disasm -1.
For O=C(NCC(c1cccnc1)N1CCN(c2ccccc2F)CC1)c1cccc(Cl)c1 (stereo not given) the results were S aureus QS inh 59* and Proteasome disasm -3.
Screening CCn1c(=O)c2cc(C(=O)N3CCN(C(=O)c4ccco4)CC3)sc2c2ccccc21 returned S aureus QS inh 17 and Proteasome disasm -2.
For CCc1ccc(N(CC(=O)Nc2nc3ccc(C)cc3s2)S(=O)(=O)c2c(C)noc2C)cc1 the results were S aureus QS inh 0.
COc1cccc(Oc2cnc(N)nc2-c2ccc(OC)cc2O)c1 was read as S aureus QS inh 62* and Proteasome disasm 0.
Screening N#Cc1c(NC(=O)COC(=O)C2CC3C=CC2C3)oc(-c2ccccc2)c1-c1ccccc1 (stereo not given) returned S aureus QS inh 91* and Proteasome disasm -3.
CC(=O)N1C(=O)C(=C2C=C(C)OC(C)=C2)c2ccccc21 was read as S aureus QS inh 0 and Proteasome disasm 85*.
`COC(=O)c1ccccc1NC(=O)CN1C(=O)C2CCCN2c2ncc(Cl)cc21` (stereo not given) gave S aureus QS inh 3 and Proteasome disasm 49*.
Cc1cccc(-n2nnc(C(=O)NCc3ccccn3)c2N)c1 was read as S aureus QS inh -3 and Proteasome disasm -1.
For Cc1cccc(C2N(c3ccc(F)cc3)C(=O)C3CCCN32)c1 (stereo not given) the results were S aureus QS inh -4 and Proteasome disasm 61*.
For COc1ccc(N2C(=O)C3CCCN3C2c2ccc(Cl)cc2)cc1 (stereo not given) the results were S aureus QS inh 0 and Proteasome disasm -1.
Cc1ccc2[nH]c(=O)c(CN(CCN3CCOCC3)C(=O)Nc3ccc(F)cc3)cc2c1 was read as S aureus QS inh -2.
`CC(C)Oc1ccc(N2CC(C(=O)Nc3ccc4c(c3)OCO4)CC2=O)cc1` (stereo not given) gave S aureus QS inh -1 and Proteasome disasm -1.
For CCOC(=O)N1CCN(C(=O)c2ccc3c(=O)n(Cc4ccccc4)c(=S)[nH]c3c2)CC1 the results were S aureus QS inh -2 and Proteasome disasm 0.
`Cc1ccc(C2N(c3ccc(F)cc3)C(=O)C3CCCN32)cc1` (stereo not given) gave S aureus QS inh -1 and Proteasome disasm 16.
`CC1=CC(=C2C(=O)c3ccccc3C2=O)C=C(C)O1` gave S aureus QS inh 2 and Proteasome disasm 34.
`CCOC(=O)N1CCN(C(=O)c2ccc3c(=O)n(CCc4ccccc4)c(=O)[nH]c3c2)CC1` gave S aureus QS inh 1 and Proteasome disasm -1.
For Cn1c(=O)n(CC(=O)NC2CCCCC2)c(=O)c2ccccc21 the results were S aureus QS inh -8 and Proteasome disasm 2.
Screening O=C(CN1C(=O)C2CCCN2c2ncc(Cl)cc21)NCc1ccc2c(c1)OCO2 (stereo not given) returned S aureus QS inh 1 and Proteasome disasm 55*.
Screening CCc1ccccc1NC(=O)CN1C(=O)C2CCCN2c2ncc(Cl)cc21 (stereo not given) returned S aureus QS inh -3 and Proteasome disasm 1.
For NC(=O)C1CCN(C(=O)c2ccc(CS(=O)(=O)c3c(Cl)cccc3Cl)o2)CC1 the results were S aureus QS inh 4 and Proteasome disasm 1.
For Cc1cc(C)c2cc(CN(CCN3CCCC3)C(=O)Nc3ccc(F)cc3)c(=O)[nH]c2c1 the results were S aureus QS inh 0.
For CCc1ccc2[nH]c(=O)c(CN(CCCN3CCOCC3)C(=O)Nc3cccc(Cl)c3)cc2c1 the results were S aureus QS inh 60*.
`NC(=O)C1(N2CCCCC2)CCN(S(=O)(=O)c2cc(Cl)ccc2Cl)CC1` gave S aureus QS inh 3 and Proteasome disasm 1.
Screening C=C(C)COc1ccc(-c2nc(N)ncc2-c2ccc(OC)cc2)c(O)c1 returned S aureus QS inh 14 and Proteasome disasm -1.
CCc1oc2ccccc2c1C(=O)c1cc(Br)c(O)c(Br)c1 was read as S aureus QS inh 52* and Proteasome disasm 0.
`CCOc1ccc(NC(=O)C2CCCN(S(=O)(=O)c3c(C)nn(C)c3C)C2)cc1` (stereo not given) gave S aureus QS inh 96* and Proteasome disasm inconclusive.
O=C(Nc1ccccc1)N(CCCN1CCOCC1)Cc1cc2cc3c(cc2[nH]c1=O)OCCO3 was read as S aureus QS inh 2 and Proteasome disasm -4.
Screening CCCn1c(=S)[nH]c2cc(C(=O)N3CCN(c4ccccc4OC)CC3)ccc2c1=O returned S aureus QS inh 66* and Proteasome disasm 0.
O=C(NCC(c1cccnc1)N1CCOCC1)c1cccc(Cl)c1 (stereo not given) was read as S aureus QS inh -2 and Proteasome disasm -3.
Screening Cc1oc(-c2ccc(Cl)cc2)nc1CS(=O)CC(=O)NCCN1CCCC1 (stereo not given) returned S aureus QS inh -1 and Proteasome disasm 154*.
`Cc1ccc(C)c2[nH]c(=O)c(CN(CCN3CCCC3)C(=O)Nc3cccc(Cl)c3)cc12` gave S aureus QS inh 84* and Proteasome disasm inconclusive.

High-throughput results (PubChem)
